From PubChem BioAssay
Active and inactive are the calls of the source.

Assays:
[1] = E. coli DRC41 culture turbidity changes, primary screen, E. coli filamentation inducer project, strain DRC41, OD650, 48 h (AID 1152);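 also: E. coli MC1000 strain DRC41 lacking acrAB efflux pump and sulA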; settings: E. coli DRC41 (acrAB sulA), higher = more signal, called active from +8 up or from −8 down
[2] = small-molecule binders of probe aLefty1, primary screen, biochemical, small-molecule microarray, 635/667 nm fluorescence (AID 1153); settings: higher = more signal;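 also: score merges spot fluorescence with signal-to-noise ratio from the scanned slide images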
[3] = PSAC antagonists in infected red cells, primary screen, cell-based, P. falciparum Indochina, OD700, 1 h (AID 1154); settings: P. falciparum Indochina infected RBC osmotic lysis, higher = more signal, called active from +8 up or from −8 down
[4] = PSAC antagonists in infected red cells, primary screen, cell-based, P. falciparum Indochina, OD700, 2 h (AID 1155);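 also: lysis reports solute entry through the parasite surface anion channel PSAC; channel blockers reduce lysis of infected cells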; settings: P. falciparum Indochina infected erythrocytes, osmotic lysis OD700; higher = more signal, called active from +8 up or from −8 down
[5] = osmotic lysis modulators in infected erythrocytes, primary screen, PSAC antagonist project, cell-based, P. falciparum Indochina, OD700, 3 h (AID 1156); settings: higher = more signal, called active from +8 up or from −8 down
[6] = PSAC antagonists in infected red cells, primary screen, cell-based, P. falciparum Indochina, OD700, 18 h (AID 1157); settings: P. falciparum Indochina infected erythrocytes, osmotic lysis OD700, 18 h; higher = more signal, called active from +8 up or from −8 down
[7] = modulators of S6 phosphorylation in cells, primary screen, cell-based, A549, cytoblot, luminescence, serum-stimulated (AID 1158); settings: A549 phospho-S6 cytoblot, 5 h, higher = more signal;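 also: serum-stimulated A549 lung adenocarcinoma cells; signal is phosphorylated S6 detected by cytoblot immunostaining with HRP secondary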
[8] = biological target: NADPH oxidase 2 (Homo sapiens) (UniProt P04839); experiment: NOX2-dependent H2O2 signal modulators, primary screen, NOX inhibitor project, cell-based, HEK293-NOX2, PMA-stimulated, Amplex Red fluorescence (AID 1159); settings: 45 min, higher = more signal, called active from +8 up or from −8 down; also: test concentration not given here
[9] = biological target: NADPH oxidase 4 (Homo sapiens) (UniProt Q9NPH5); experiment: NOX4-dependent H2O2 signal modulators, primary screen, NOX inhibitor project, cell-based, HEK293-NOX4, tetracycline-induced, Amplex Red fluorescence (AID 1160); settings: 45 min, higher = more signal, called active from +8 up or from −8 down
[10] = biological target: NADPH oxidase 5 (Homo sapiens) (UniProt Q96PH1); experiment: NOX5-dependent H2O2 signal modulators, primary screen, NOX inhibitor project, cell-based, HEK293-NOX5, Amplex Red fluorescence (AID 1161); settings: HEK293-NOX5, ionomycin, 45 min, higher = more signal
[11] = A549 cell viability effects, profiling panel, calcein-AM fluorescence, 48 h, basal (AID 1162); settings: higher = more signal; also: test concentration not given here
[12] = adipocyte viability effects, profiling panel, cell-based, 3T3-L1 adipocytes, calcein-AM fluorescence, 48 h, basal (AID 1163); settings: 3T3-L1 adipocytes viability, higher = more signal; also: test concentration not given here
[13] = HepG2 cell viability effects, profiling panel, calcein-AM fluorescence, 48 h, basal (AID 1164); settings: higher = more signal; also: test concentration not given here
[14] = MM1S cell viability effects, profiling panel, calcein-AM fluorescence, 48 h, basal (AID 1165); settings: higher = more signal;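 also: viability of MM1S multiple myeloma cells under basal unstimulated conditions; test concentration not given here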
[15] = basal RPMI8226 viability, no added stimulus, profiling panel, cell-based, calcein-AM fluorescence, 48 h, PK04 Diversity Set (AID 1166); settings: RPMI8226 myeloma viability, higher = more signal;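 also: cells grown under basal conditions without added stimulus; test concentration not given here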
[16] = basal HepG2 mitochondrial membrane potential changes, profiling panel, cell-based, JC-1 fluorescence, 24 h, 100 nL compound (AID 1167); settings: higher = more signal; also: test concentration not given here
[17] = basal 3T3-L1 adipocyte mitochondrial potential changes, profiling panel, cell-based, JC-1 fluorescence, 3T3-L1 adipocytes, 24 h, 100 nL compound (AID 1168); settings: JC-1 mitochondrial fluorescence, higher = more signal, called active from +8 up or from −8 down; also: test concentration not given here
[18] = basal RPMI8226 mitochondrial membrane potential changes, profiling panel, cell-based, JC-1 fluorescence, 24 h, 100 nL compound (AID 1169); settings: RPMI8226 myeloma, JC-1 mitochondrial potential fluorescence, higher = more signal; also: test concentration not given here
[19] = basal MM1S mitochondrial membrane potential changes, profiling panel, cell-based, JC-1 fluorescence, 24 h, 100 nL compound (AID 1170); settings: higher = more signal; also: test concentration not given here
[20] = A549 lung cancer cell viability effects, profiling panel, resazurin fluorescence, 24 h, PK04 Diversity Set (AID 1171); settings: higher = more signal, called active from +8 up or from −8 down; also: test concentration not given here

Chain of NADPH oxidase 5 (Homo sapiens) (Q96PH1 whole entry, looked up): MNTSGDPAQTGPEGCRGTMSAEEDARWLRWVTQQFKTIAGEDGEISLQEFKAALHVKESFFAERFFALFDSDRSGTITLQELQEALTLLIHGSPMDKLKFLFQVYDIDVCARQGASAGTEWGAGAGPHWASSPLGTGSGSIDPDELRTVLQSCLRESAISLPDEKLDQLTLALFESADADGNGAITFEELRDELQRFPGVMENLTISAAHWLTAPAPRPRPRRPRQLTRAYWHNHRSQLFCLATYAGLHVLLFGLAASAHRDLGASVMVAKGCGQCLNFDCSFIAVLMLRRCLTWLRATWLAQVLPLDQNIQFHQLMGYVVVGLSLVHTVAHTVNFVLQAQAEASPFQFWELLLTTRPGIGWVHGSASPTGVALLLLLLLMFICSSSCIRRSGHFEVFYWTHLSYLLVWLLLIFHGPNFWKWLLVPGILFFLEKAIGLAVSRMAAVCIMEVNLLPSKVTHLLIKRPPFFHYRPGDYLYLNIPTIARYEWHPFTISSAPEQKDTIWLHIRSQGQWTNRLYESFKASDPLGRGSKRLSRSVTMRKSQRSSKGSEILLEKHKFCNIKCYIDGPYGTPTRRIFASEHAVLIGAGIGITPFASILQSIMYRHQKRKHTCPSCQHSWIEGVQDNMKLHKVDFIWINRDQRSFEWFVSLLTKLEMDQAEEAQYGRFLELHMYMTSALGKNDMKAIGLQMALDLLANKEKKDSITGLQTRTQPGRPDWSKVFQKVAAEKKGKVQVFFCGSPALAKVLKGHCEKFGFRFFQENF
Chain of NADPH oxidase 4 (Homo sapiens) (Q9NPH5 whole entry, looked up): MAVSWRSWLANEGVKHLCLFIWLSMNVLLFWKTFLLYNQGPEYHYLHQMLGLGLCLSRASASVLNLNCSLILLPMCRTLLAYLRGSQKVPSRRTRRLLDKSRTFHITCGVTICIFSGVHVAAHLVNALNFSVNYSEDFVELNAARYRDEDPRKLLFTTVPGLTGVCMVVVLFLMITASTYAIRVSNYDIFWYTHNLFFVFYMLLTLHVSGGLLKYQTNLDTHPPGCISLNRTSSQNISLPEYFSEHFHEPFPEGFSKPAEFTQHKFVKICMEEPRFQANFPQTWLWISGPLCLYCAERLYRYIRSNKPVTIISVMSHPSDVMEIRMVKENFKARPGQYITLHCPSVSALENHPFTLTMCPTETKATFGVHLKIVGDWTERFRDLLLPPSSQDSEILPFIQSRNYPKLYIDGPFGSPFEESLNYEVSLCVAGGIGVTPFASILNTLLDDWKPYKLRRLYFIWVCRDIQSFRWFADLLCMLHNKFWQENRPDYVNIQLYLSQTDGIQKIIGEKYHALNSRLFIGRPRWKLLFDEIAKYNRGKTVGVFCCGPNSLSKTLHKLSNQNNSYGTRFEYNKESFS
Chain of NADPH oxidase 2 (Homo sapiens) (P04839 whole entry, looked up): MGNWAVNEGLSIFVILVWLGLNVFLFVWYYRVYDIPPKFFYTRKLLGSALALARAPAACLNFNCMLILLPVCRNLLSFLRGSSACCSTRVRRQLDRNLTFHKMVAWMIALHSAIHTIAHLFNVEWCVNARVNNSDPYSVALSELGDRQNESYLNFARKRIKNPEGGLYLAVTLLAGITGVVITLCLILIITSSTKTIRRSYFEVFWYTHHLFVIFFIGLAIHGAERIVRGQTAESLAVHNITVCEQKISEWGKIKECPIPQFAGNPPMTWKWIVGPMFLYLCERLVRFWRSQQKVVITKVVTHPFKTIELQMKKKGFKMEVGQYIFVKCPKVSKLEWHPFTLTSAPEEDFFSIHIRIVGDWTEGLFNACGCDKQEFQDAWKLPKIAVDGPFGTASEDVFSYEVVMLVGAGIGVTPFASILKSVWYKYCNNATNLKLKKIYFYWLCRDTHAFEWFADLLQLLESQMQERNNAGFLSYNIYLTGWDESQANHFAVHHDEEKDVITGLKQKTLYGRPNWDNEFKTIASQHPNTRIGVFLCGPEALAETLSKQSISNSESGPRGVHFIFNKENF

SMILES	z-score [1]	composite z-score [2]	z-score [3]	z-score [4]	z-score [5]	z-score [6]	z-score [7]	z-score [8]	z-score [9]	z-score [10]	z-score [11]	z-score [12]	z-score [13]	z-score [14]	z-score [15]	z-score [16]	z-score [17]	z-score [18]	z-score [19]	z-score [20]
CO[C@H]1O[C@H](CO)[C@@H](OC(=O)Nc2ccccc2)[C@@H]2OC(=O)[C@@H](Cc3ccccc3)C/C=C/C[C@H](Cc3ccccc3)C(=O)O[C@@H]12	0.364 (inactive)	-0.093	0.131 (inactive)	0.162 (inactive)	0.288 (inactive)	0.0794 (inactive)	-0.0813	-2.79 (inactive)	-0.266 (inactive)	-1.3	-0.255	-0.0852	0.297	0.36	0.335	-0.502	2.28 (inactive)	-0.532	-1.65	-0.869 (inactive)
COCCOC(=O)N1C(=O)[C@@]2(c3cc(C#CC4=CCCCC4)ccc31)[C@H](c1ccc(O)cc1)N1[C@H](c3ccccc3)[C@H](c3ccccc3)OC(=O)[C@H]1[C@@H]2C(=O)N1CCc2cc(OC)c(OC)cc2C1	-0.164 (inactive)	0.0355	0.751 (inactive)	0.394 (inactive)	-6.44 (inactive)	0.0991 (inactive)	-0.294	1.48 (inactive)	1.04 (inactive)	1.03	-0.565	-0.154	-0.493	0.0055	-1.33	0.0573	1.8 (inactive)	-1.11	-0.432	0.0836 (inactive)
C#CCN(C(=O)OC(C)(C)C)[C@H](CO)c1ccccc1	-1.15 (inactive)	-0.0536	1.57 (inactive)	-0.0352 (inactive)	-0.195 (inactive)	0.133 (inactive)	0.137	0.441 (inactive)	0.469 (inactive)	0.745	-0.413	-0.24	-1.51	-0.404	-0.404	-1.16	0.0135 (inactive)	0.136	-0.125	0.659 (inactive)
C=C[C@@H](CO)NS(=O)(=O)c1ccc(Br)cc1	3.75 (inactive)	-0.239	-0.398 (inactive)	-0.68 (inactive)	-1.12 (inactive)	-1.81 (inactive)	1.36	0.908 (inactive)	1.05 (inactive)	1.44	2.03	0.935	2.23	0.855	1.05	0.631	0.369 (inactive)	0.133	0.993	2.35 (inactive)
CCCCC(=C=CC[C@@H](O)c1ccc(OCCO)cc1)CCO	0.565 (inactive)	0.0129	6.76 (inactive)	0.892 (inactive)	0.249 (inactive)	0.503 (inactive)	-0.481	1.14 (inactive)	0.699 (inactive)	-0.192	1.39	-0.0802	0.016	-0.64	0.796	0.0677	-0.214 (inactive)	-0.0377	1.03	1.46 (inactive)
COCCOC(=O)N1C(=O)[C@@]2(c3cc(C#CCCO)ccc31)[C@H](C(=O)N1CCN(c3ncccn3)CC1)[C@H]1C(=O)O[C@H](c3ccccc3)[C@H](c3ccccc3)N1[C@@H]2c1ccc(OCCO)cc1	-0.862 (inactive)	0.197	11.4 (active)	3.12 (inactive)	0.72 (inactive)	1.39 (inactive)	-0.633	1.45 (inactive)	0.709 (inactive)	1.21	0.451	0.474	-0.442	-1.07	0.863	-1.02	0.0633 (inactive)	-0.185	-1.02	0.427 (inactive)
Cc1ccc(S(=O)(=O)N2[C@@H](c3ccccc3)C(C(=O)O)=CC[C@H]2c2ccc(F)cc2)cc1	-0.232 (inactive)	0.214	2.05 (inactive)	0.706 (inactive)	1.1 (inactive)	0.66 (inactive)	-0.0796	0.0361 (inactive)	0.605 (inactive)	0.953	-0.996	0.31	-0.73	0.102	-0.296	-0.699	0.2 (inactive)	0.597	-1.09	0.649 (inactive)
C=CCNC(=O)[C@@H]1[C@H]2C(=O)O[C@H](c3ccccc3)[C@H](c3ccccc3)N2[C@H](c2ccc(O)cc2)[C@@]12C(=O)N(C(=O)OCCOC)c1ccc(C#CCC(C(=O)OC)C(=O)OC)cc12	1.17 (inactive)	0.0026	2.41 (inactive)	0.225 (inactive)	-0.451 (inactive)	0.393 (inactive)	0.0945	0.932 (inactive)	0.584 (inactive)	0.831	0.468	0.0473	0.419	-1.83	-2.88	0.206	0.605 (inactive)	-0.161	-0.012	-0.419 (inactive)
COCCCNC(=O)[C@@]1(Cc2ccccc2I)c2ccccc2C(=O)N(Cc2ccccc2OC)[C@H]1c1ccc(CO)cc1	0.567 (inactive)	-0.164	10.1 (active)	1.27 (inactive)	1.73 (inactive)	0.576 (inactive)	-0.0483	-1.68 (inactive)	0.642 (inactive)	-1.19	0.0588	-0.188	-0.387	-0.686	-1.58	1.44	-0.217 (inactive)	-0.533	-0.151	-0.113 (inactive)
C=CCOC(=O)[C@H]1[C@@H]2C(=O)O[C@@H](c3ccccc3)[C@@H](c3ccccc3)N2[C@@H](c2ccc(OCCOC(=O)[C@H]3C[C@H]4C(=O)NCC(=O)N4[C@H]3c3cccc(OCCO)c3)cc2)[C@]12C(=O)Nc1ccc(I)cc12	0.0133 (inactive)	1.31	5.17 (inactive)	2.48 (inactive)	0.939 (inactive)	1.58 (inactive)	0.58	1.71 (inactive)	0.956 (inactive)	1.4	0.0164	0.656	0.902	-0.223	0.491	-0.777	-0.00167 (inactive)	-0.554	-1.28	0.592 (inactive)
CC(C)(C)OC(=O)N1[C@@H](C=C(Br)Br)COC1(C)C	1.98 (inactive)	-0.147	-0.794 (inactive)	-1.16 (inactive)	-0.884 (inactive)	-1.66 (inactive)	0.855	2.82 (inactive)	0.4 (inactive)	-0.152	0.4	0.46	1.32	-0.255	-0.639	0.175	1.2 (inactive)	-0.187	0.548	-1.4 (inactive)
C=C(COC)/C(=C/C[C@@H](OC(C)=O)c1cccc(OCCO)c1)c1cnc2ccccc2c1	0.441 (inactive)	0.106	22.7 (active)	4.9 (inactive)	0.377 (inactive)	1.58 (inactive)	0.249	-1.21 (inactive)	-0.77 (inactive)	-2.27	0.37	1.35	-0.705	-0.588	-0.461	0.902	-0.0217 (inactive)	0.0629	0.627	-0.736 (inactive)
C=CCN1C(=O)[C@]2(O[C@H](CCO)[C@@H]([Si](C)(C)c3ccc(OC)cc3)[C@@H]2C)c2cc(N3C(=O)c4ccccc4Oc4ccccc43)ccc21	-0.458 (inactive)	0.568	6.17 (inactive)	2.82 (inactive)	-0.512 (inactive)	2.95 (inactive)	0.695	0.0876 (inactive)	0.945 (inactive)	-0.216	-3.65	0.139	-4.64	-2.73	-4.35	-2.08	-0.599 (inactive)	-1.04	-2.15	-5.48 (inactive)
[N-]=[N+]=NCc1ccccc1C[C@]1(C(=O)N2CCCCC2)COC(c2ccc(OCCCO)cc2)=N1	2.89 (inactive)	-0.543	29.2 (active)	19.5 (active)	4.13 (inactive)	2.11 (inactive)	-0.305	-1.66 (inactive)	0.0299 (inactive)	-1.38	0.139	-0.288	-0.689	-3.54	-4.52	-0.792	0.607 (inactive)	-1.22	-1.98	0.898 (inactive)
CC[C@@H](O[Si](C#C[Si](C(C)C)(C(C)C)C(C)C)(C(C)C)C(C)C)c1cn([C@H](CO)Cc2ccccc2)nn1	0.922 (inactive)	-0.0094	0.355 (inactive)	0.49 (inactive)	-0.68 (inactive)	0.0878 (inactive)	-0.116	-0.69 (inactive)	0.408 (inactive)	-0.133	-0.28	-1.04	0.928	0.297	0.944	0.74	-0.123 (inactive)	-0.0761	-0.757	0.194 (inactive)
CC[C@@H](O[Si](C#C[Si](C(C)C)(C(C)C)C(C)C)(C(C)C)C(C)C)c1cn(Cc2cccc(Cl)c2)nn1	1.2 (inactive)	0.106	-0.0842 (inactive)	0.523 (inactive)	-0.559 (inactive)	0.0622 (inactive)	-0.559	-0.16 (inactive)	-0.839 (inactive)	-1.62	-0.163	-1.25	0.0222	0.534	0.0929	0.0106	-0.00161 (inactive)	0.0677	-1.25	0.359 (inactive)
C=C[C@H](C)[C@@H](OC(=O)Nc1ccc(SC)cc1)c1ccc(OCCO)cc1	-2.61 (inactive)	0.459	28.3 (active)	20.6 (active)	3.01 (inactive)	2.27 (inactive)	-0.336	-1.31 (inactive)	-1.23 (inactive)	0.0398	-0.305	-0.0489	-0.232	-1.69	-1.81	-3.37	-0.168 (inactive)	-0.639	-0.114	-0.505 (inactive)
O=C1OCCC/C=C\[C@H]2OC34C=CCN(Cc5ccccc5)C(=O)[C@H]3N(CCO)C(=O)[C@@H]4C12 (stereo not given in full)	2.28 (inactive)	-0.0536	1.65 (inactive)	0.803 (inactive)	1.82 (inactive)	0.671 (inactive)	0.0012	1.7 (inactive)	0.571 (inactive)	1.68	0.457	-0.728	1.21	1.64	0.998	1.03	0.857 (inactive)	-0.0351	-0.27	0.263 (inactive)
